Assay results: PubChem BioAssay
Active and inactive are the calls of the source.

Key:
[1] = E. coli DRC41 culture turbidity changes, primary screen, E. coli filamentation inducer project, strain DRC41, OD650, 48 h (AID 1152);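 further: E. coli MC1000 strain DRC41 lacking acrAB efflux pump and sulA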; details: E. coli DRC41 (acrAB sulA), higher = more signal, called active from +8 up or from −8 down
[2] = small-molecule binders of probe aLefty1, primary screen, biochemical, small-molecule microarray, 635/667 nm fluorescence (AID 1153); details: higher = more signal;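 further: score merges spot fluorescence with signal-to-noise ratio from the scanned slide images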
[3] = PSAC antagonists in infected red cells, primary screen, cell-based, P. falciparum Indochina, OD700, 1 h (AID 1154); details: P. falciparum Indochina infected RBC osmotic lysis, higher = more signal, called active from +8 up or from −8 down
[4] = PSAC antagonists in infected red cells, primary screen, cell-based, P. falciparum Indochina, OD700, 2 h (AID 1155);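 further: lysis reports solute entry through the parasite surface anion channel PSAC; channel blockers reduce lysis of infected cells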; details: P. falciparum Indochina infected erythrocytes, osmotic lysis OD700; higher = more signal, called active from +8 up or from −8 down
[5] = osmotic lysis modulators in infected erythrocytes, primary screen, PSAC antagonist project, cell-based, P. falciparum Indochina, OD700, 3 h (AID 1156); details: higher = more signal, called active from +8 up or from −8 down
[6] = PSAC antagonists in infected red cells, primary screen, cell-based, P. falciparum Indochina, OD700, 18 h (AID 1157); details: P. falciparum Indochina infected erythrocytes, osmotic lysis OD700, 18 h; higher = more signal, called active from +8 up or from −8 down
[7] = modulators of S6 phosphorylation in cells, primary screen, cell-based, A549, cytoblot, luminescence, serum-stimulated (AID 1158); details: A549 phospho-S6 cytoblot, 5 h, higher = more signal;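 further: serum-stimulated A549 lung adenocarcinoma cells; signal is phosphorylated S6 detected by cytoblot immunostaining with HRP secondary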
[8] = molecular target: NADPH oxidase 2 (Homo sapiens) (UniProt P04839); assay: NOX2-dependent H2O2 signal modulators, primary screen, NOX inhibitor project, cell-based, HEK293-NOX2, PMA-stimulated, Amplex Red fluorescence (AID 1159); details: 45 min, higher = more signal, called active from +8 up or from −8 down; further: test concentration not given here
NADPH oxidase 2 (Homo sapiens), sequence (P04839 whole entry, looked up): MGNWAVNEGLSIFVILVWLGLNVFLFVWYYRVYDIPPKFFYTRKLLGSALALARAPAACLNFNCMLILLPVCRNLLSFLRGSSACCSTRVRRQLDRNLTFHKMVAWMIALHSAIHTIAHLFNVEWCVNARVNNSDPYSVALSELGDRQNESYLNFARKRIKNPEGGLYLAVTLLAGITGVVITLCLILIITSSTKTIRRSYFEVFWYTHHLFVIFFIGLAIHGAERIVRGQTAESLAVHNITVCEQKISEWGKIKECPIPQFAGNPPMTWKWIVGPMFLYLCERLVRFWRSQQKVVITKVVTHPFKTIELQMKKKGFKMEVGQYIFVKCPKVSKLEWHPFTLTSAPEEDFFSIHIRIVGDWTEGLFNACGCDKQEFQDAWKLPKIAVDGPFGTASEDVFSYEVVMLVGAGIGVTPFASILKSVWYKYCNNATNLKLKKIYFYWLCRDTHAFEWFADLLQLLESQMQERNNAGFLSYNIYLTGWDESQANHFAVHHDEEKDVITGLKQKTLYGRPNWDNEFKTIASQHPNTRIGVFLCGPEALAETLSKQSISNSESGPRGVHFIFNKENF

[9] = molecular target: NADPH oxidase 4 (Homo sapiens) (UniProt Q9NPH5); assay: NOX4-dependent H2O2 signal modulators, primary screen, NOX inhibitor project, cell-based, HEK293-NOX4, tetracycline-induced, Amplex Red fluorescence (AID 1160); details: 45 min, higher = more signal, called active from +8 up or from −8 down
NADPH oxidase 4 (Homo sapiens), sequence (Q9NPH5 whole entry, looked up): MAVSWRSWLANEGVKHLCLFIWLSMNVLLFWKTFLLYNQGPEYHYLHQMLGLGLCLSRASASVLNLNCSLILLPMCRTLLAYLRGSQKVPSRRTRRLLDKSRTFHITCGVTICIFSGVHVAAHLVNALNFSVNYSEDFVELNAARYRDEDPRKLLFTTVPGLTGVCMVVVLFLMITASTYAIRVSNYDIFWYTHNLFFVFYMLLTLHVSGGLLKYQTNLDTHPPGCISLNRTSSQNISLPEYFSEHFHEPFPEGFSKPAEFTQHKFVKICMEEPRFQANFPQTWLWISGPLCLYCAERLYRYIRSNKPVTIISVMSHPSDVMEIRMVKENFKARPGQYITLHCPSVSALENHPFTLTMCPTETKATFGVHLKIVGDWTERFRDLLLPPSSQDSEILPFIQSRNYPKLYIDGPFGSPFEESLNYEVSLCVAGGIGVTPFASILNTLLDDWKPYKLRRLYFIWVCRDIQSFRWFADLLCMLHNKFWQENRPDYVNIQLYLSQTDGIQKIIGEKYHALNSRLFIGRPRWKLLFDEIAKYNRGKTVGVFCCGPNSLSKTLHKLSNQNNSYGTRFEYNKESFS

[10] = molecular target: NADPH oxidase 5 (Homo sapiens) (UniProt Q96PH1); assay: NOX5-dependent H2O2 signal modulators, primary screen, NOX inhibitor project, cell-based, HEK293-NOX5, Amplex Red fluorescence (AID 1161); details: HEK293-NOX5, ionomycin, 45 min, higher = more signal
NADPH oxidase 5 (Homo sapiens), sequence (Q96PH1 whole entry, looked up): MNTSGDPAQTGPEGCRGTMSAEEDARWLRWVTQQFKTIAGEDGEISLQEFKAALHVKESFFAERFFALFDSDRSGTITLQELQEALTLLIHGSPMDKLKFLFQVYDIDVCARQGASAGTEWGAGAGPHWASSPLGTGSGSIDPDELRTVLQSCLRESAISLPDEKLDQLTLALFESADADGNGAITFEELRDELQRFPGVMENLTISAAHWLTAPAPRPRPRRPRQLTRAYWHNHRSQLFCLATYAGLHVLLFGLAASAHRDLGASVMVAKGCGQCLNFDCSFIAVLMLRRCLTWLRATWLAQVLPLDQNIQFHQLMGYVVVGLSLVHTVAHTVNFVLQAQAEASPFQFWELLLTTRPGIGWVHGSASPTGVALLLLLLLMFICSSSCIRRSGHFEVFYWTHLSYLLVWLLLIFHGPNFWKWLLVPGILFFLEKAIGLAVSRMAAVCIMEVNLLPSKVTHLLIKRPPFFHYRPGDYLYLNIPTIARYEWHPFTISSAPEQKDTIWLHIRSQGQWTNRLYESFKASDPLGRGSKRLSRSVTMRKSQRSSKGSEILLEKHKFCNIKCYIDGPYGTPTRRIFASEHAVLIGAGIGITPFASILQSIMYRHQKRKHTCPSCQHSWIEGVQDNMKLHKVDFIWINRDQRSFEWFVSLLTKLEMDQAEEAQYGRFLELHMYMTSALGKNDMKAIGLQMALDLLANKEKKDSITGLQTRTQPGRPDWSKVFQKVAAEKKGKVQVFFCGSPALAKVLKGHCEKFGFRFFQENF

| Compound | z-score [1] | composite z-score [2] | z-score [3] | z-score [4] | z-score [5] | z-score [6] | z-score [7] | z-score [8] | z-score [9] | z-score [10] |
| --- | --- | --- | --- | --- | --- | --- | --- | --- | --- | --- |
| COC(=O)C1=CC(c2ccc(CO)cc2)=CC(C2CC2)N(Cc2sc3ccccc3c2Cl)C=C1C(=O)OC (stereo not given) | -0.248 (inactive) | 0.385 | 13.7 (active) | 0.815 (inactive) | -0.994 (inactive) | -1.07 (inactive) | 0.983 | -0.872 (inactive) | -0.189 (inactive) | -0.0786 |
| CO[C@@H]1COC(=O)CC=C[C@H](C)COC(=O)[C@H](Cc2ccccc2)NC(=O)CC=C[C@H]1C | 0.106 (inactive) | -0.358 | -0.0544 (inactive) | -0.866 (inactive) | -0.295 (inactive) | -1.49 (inactive) | 0.681 | -0.486 (inactive) | 0.845 (inactive) | 0.528 |
| O=C1C2C=CC(C(O)C#Cc3ccccc3)N(Nc3ccccc3)C2C(=O)N1c1ccccc1 (stereo not given) | -0.559 (inactive) | -0.025 | 4.69 (inactive) | 1.8 (inactive) | 0.537 (inactive) | 1.49 (inactive) | -0.964 | -0.432 (inactive) | -4.44 (inactive) | -1.09 |
| COc1cc2c(cc1OC)CN(C(=O)[C@H]1[C@@H]3C(=O)O[C@@H](c4ccccc4)[C@@H](c4ccccc4)N3[C@@H](c3ccc(O)cc3)[C@]13C(=O)Nc1ccc(C#CC4(O)CCCCCC4)cc13)CC2 | -0.287 (inactive) | 1.76 | 0.621 (inactive) | 1.23 (inactive) | 0.89 (inactive) | 0.737 (inactive) | 0.48 | 1.79 (inactive) | -0.239 (inactive) | 1.02 |
| C[N+](C)(C)CCCCNC(=O)[C@H]1C[C@H]2C(=O)NCC(=O)N2[C@H]1c1cccc(OCCO)c1 | -0.184 (inactive) | 0.223 | 2.81 (inactive) | -0.0646 (inactive) | -2.28 (inactive) | -0.0179 (inactive) | 0.0455 | -1.21 (inactive) | 0.0245 (inactive) | 0.259 |
| C=CC[C@@]1(C(=O)N2CCOCC2)N=C(c2ccc(OCCCO)cc2)O[C@@H]1c1ccccc1 | 1.24 (inactive) | -0.269 | 20.8 (active) | 4.03 (inactive) | 2.25 (inactive) | 1.11 (inactive) | -0.115 | -1.04 (inactive) | 0.471 (inactive) | -1 |
| O=C1O[C@H](c2ccccc2)[C@H](c2ccccc2)N2[C@H]1[C@@H](C(=O)NC[C@H](O)c1ccccc1)[C@]1(C(=O)Nc3ccc(C#CC4(O)CCCCCC4)cc31)[C@H]2c1ccc(OCCO)cc1 | 3.02 (inactive) | 0.0811 | 3.64 (inactive) | -0.0068 (inactive) | 0.226 (inactive) | -1.03 (inactive) | 2.78 | 2.48 (inactive) | 0.0727 (inactive) | 0.139 |
| CCCC[C@@H]1C[C@H]1[C@@H](NC(=O)c1ccccc1)c1ccccc1C(F)(F)F | -0.94 (inactive) | 0.747 | -0.247 (inactive) | 0.803 (inactive) | -0.429 (inactive) | 0.422 (inactive) | 0.807 | 0.566 (inactive) | -1.02 (inactive) | 0.262 |
| COc1ccc([Si](C)(C)[C@H]2[C@H](CC(=O)N(CCO)Cc3ccccc3)O[C@@]3(C(=O)N(C)c4ccccc43)[C@@H]2C)cc1 | 1.28 (inactive) | 0.106 | 9.01 (active) | 0.781 (inactive) | -1.12 (inactive) | -0.698 (inactive) | 0.342 | -0.246 (inactive) | 0.129 (inactive) | -2.43 |
| COCCOC(=O)N1C(=O)[C@@]2(c3cc(C#CC4=CCCCC4)ccc31)[C@H](c1ccc(O)cc1)N1[C@H](c3ccccc3)[C@H](c3ccccc3)OC(=O)[C@H]1[C@@H]2C(=O)N1CCCCCCC1 | 1.65 (inactive) | 1.49 | -0.138 (inactive) | -0.321 (inactive) | -0.52 (inactive) | 0.389 (inactive) | -0.137 | 1.06 (inactive) | 0.325 (inactive) | 1.53 |
| C=CCN1C(=O)[C@@]2(O[C@@H](CCn3cc([C@H](O)c4ccccc4)nn3)[C@H]([Si](C)(C)c3ccc(OC)cc3)[C@H]2C)c2cc(N3CCOC3=O)ccc21 | 1.77 (inactive) | -0.139 | 6.55 (inactive) | 0.569 (inactive) | -0.0434 (inactive) | -0.233 (inactive) | 1.67 | -0.379 (inactive) | 1.18 (inactive) | -1.67 |
| O=C1C2C=CC(C(O)Cc3ccccc3)N(Nc3ccc([N+](=O)[O-])cc3)C2C(=O)N1c1ccccc1 (stereo not given) | -0.458 (inactive) | 0.769 | 3.94 (inactive) | 1.61 (inactive) | 0.371 (inactive) | 0.877 (inactive) | -0.521 | -1.1 (inactive) | -2.7 (inactive) | -1.64 |
| O=C1O[C@@H](c2ccccc2)[C@@H](c2ccccc2)N2[C@@H](c3ccc(O)cc3)[C@]3(C(=O)Nc4ccc(C#CC5(O)CCCCCC5)cc43)[C@@H](C(=O)Nc3nc4ccccc4s3)[C@H]12 | 1.74 (inactive) | 0.271 | 0.733 (inactive) | -0.232 (inactive) | 0.445 (inactive) | -0.713 (inactive) | 1.16 | 1.62 (inactive) | -1.27 (inactive) | 1.96 |
| O=C(N1CCCCC1)[C@@]1(CCS(=O)(=O)c2ccccc2)N=C(c2ccc(OCCCO)cc2)O[C@H]1c1ccccc1 | 0.646 (inactive) | 0.347 | 30.1 (active) | 24.2 (active) | 2.17 (inactive) | 4.24 (inactive) | 2.24 | -4.27 (inactive) | 0.156 (inactive) | -4.84 |
| CC(C)CNC(=O)[C@@]1(C)c2ccccc2C(=O)N(Cc2ccc(OC(F)(F)F)cc2)[C@H]1c1ccc(CO)cc1 | 1.28 (inactive) | 0.152 | 2.97 (inactive) | 0.251 (inactive) | 1.09 (inactive) | -0.0139 (inactive) | 0.181 | -0.201 (inactive) | 0.775 (inactive) | 1.01 |
| CCCC[C@@H]1C[C@H]1[C@@H](NC(=O)c1cccs1)c1ccc(Cl)cc1 | -1.06 (inactive) | -0.124 | 0.492 (inactive) | -0.696 (inactive) | 1.13 (inactive) | -1.93 (inactive) | 1.38 | -3.93 (inactive) | -6.76 (inactive) | -2.26 |
| CC(=O)NCCCC[C@@H]1NC(=O)[C@@H]2C[C@H](C(=O)NCc3ccc(F)cc3)[C@H](c3cccc(OCCO)c3)N2C1=O | 0.197 (inactive) | 0.0259 | 5.48 (inactive) | 0.503 (inactive) | -4.35 (inactive) | 0.374 (inactive) | -0.206 | 1.87 (inactive) | 1.42 (inactive) | 1.1 |
| C=CCOC(=O)[C@@H]1[C@H]2C(=O)O[C@H](c3ccccc3)[C@H](c3ccccc3)N2[C@H](c2ccc(OCCOC(=O)[C@H]3C[C@H]4C(=O)N5CCC[C@H]5C(=O)N4[C@H]3c3ccc(O)cc3)cc2)[C@@]12C(=O)Nc1ccccc12 | 2.34 (inactive) | 0.244 | 3.21 (inactive) | 0.288 (inactive) | -2.79 (inactive) | -1.39 (inactive) | 0.557 | 1.56 (inactive) | 0.0128 (inactive) | 2.16 |
| COC(=O)Cn1c(C(=O)N2CCCC2)cc2c1C[C@H]1CN(C(=O)c3ccccc3)[C@@](Cc3ccc(OC)cc3)(C(=O)OC)[C@@H]21 | -1.45 (inactive) | 0.51 | 15.3 (active) | 2.13 (inactive) | 1.68 (inactive) | 1.43 (inactive) | -0.56 | 0.857 (inactive) | 0.778 (inactive) | 2.44 |
| CC1=C([C@H](O)CCc2ccccc2)[C@H](CO)[C@@H]2C(=O)N(Cc3ccccc3)C(=O)[C@@H]2C1 | 1.85 (inactive) | -0.147 | 5.86 (inactive) | 0.759 (inactive) | 0.695 (inactive) | 0.5 (inactive) | 0.663 | -0.0572 (inactive) | 0.16 (inactive) | -0.798 |
| COc1ccc(CCNC(=O)[C@@]2(c3ccc([N+](=O)[O-])cc3)CC(=O)N(C(C)C)[C@@H]2c2ccc(CO)cc2)cc1 | 1.6 (inactive) | -0.0353 | 4.07 (inactive) | 0.208 (inactive) | 1.44 (inactive) | 0.621 (inactive) | 0.54 | 0.891 (inactive) | 0.433 (inactive) | 0.24 |
| CCN1C(C)=C(C(=O)OC)[C@@H](c2ccccc2)N2C(=O)[C@](O)(C(=O)OC)[C@@H](c3ccccc3)C(C(C)=O)=C12 | -0.461 (inactive) | -0.0111 | 2.31 (inactive) | 0.414 (inactive) | 0.291 (inactive) | 0.0714 (inactive) | 3.95 | -0.211 (inactive) | -0.585 (inactive) | 1.35 |
| CCOC(=O)C[C@H]1[C@H](OC(=O)c2cc3ccccc3oc2=O)[C@@H](NC(=O)C2CCCCC2)c2cc(OCCCO)ccc2N1C(=O)c1ccc2ccccc2n1 | -0.836 (inactive) | -0.0547 | 4.81 (inactive) | 0.491 (inactive) | 0.499 (inactive) | 0.549 (inactive) | -0.725 | 2.44 (inactive) | 1.52 (inactive) | 0.451 |
| CN1C2C=C(c3ccc(CO)cc3)C(C3C(=O)N(C(N)=O)C(=O)C32)C1c1cccs1 (stereo not given) | 1.37 (inactive) | -0.0893 | 2.26 (inactive) | -1.44 (inactive) | -0.71 (inactive) | -1.37 (inactive) | -0.402 | 1.57 (inactive) | -0.124 (inactive) | -0.0981 |
| CC(C)(C)OC(=O)CC[C@@]1(C(=O)NCc2ccccc2)N=C(c2ccc(OCCCO)cc2)O[C@@H]1c1ccccc1 | 1.9 (inactive) | 0.736 | 23.9 (active) | 11.3 (active) | 1.61 (inactive) | 1.7 (inactive) | 3.43 | -1.25 (inactive) | 0.596 (inactive) | -0.58 |
| C=CCC(OC(C)=O)[C@@H]1[C@@H](N(Cc2ccc(-c3ccccc3)cc2)C(=O)c2ccc(-c3ccccc3)cc2)c2cc(OCCCO)ccc2N1C(=O)Cc1ccc(OC)cc1 (stereo not given in full) | -0.685 (inactive) | 0.149 | 0.572 (inactive) | -0.402 (inactive) | -0.501 (inactive) | -0.184 (inactive) | -0.192 | -1.56 (inactive) | 1.2 (inactive) | 1.41 |
